Reference: PubChem BioAssay AID1159580 (chemical genetic matrix, 2015)
Hit rate of the full screen: of about 5,500 compounds, about 2,000 (36%) were called active. About 18% were inconclusive and are not listed. Cut-off read from the data, not from the text of the source: active = normalized growth mostly below about 0.91 (no sharp cut-off); inconclusive = no clear call, values can overlap the other calls; inactive = mostly above about 0.92. Some of the results follow.

Experiment: chemical genetic growth profiling, strain panel (AID 1159580);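 note: tested at 20 µM; growth read once vehicle control cultures reached saturation at 30 °C; 1 = growth at the plate median or of vehicle wells; lower values mean less growth of the strain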
Settings: growth OD

Measured: normalized growth

C=C[C@@]1(C)CC(=O)[C@@]2(O)[C@](C)(O1)[C@@H](OC(C)=O)[C@@H](O)C1C(C)(C)CC[C@H](O)[C@@]12C (some centres not stated)
inactive: S. cerevisiae deletion strains, locus YJR075W, strain HOC1, active compounds read low 0.997 | S. cerevisiae deletion strains, locus YKL009W, strain mrt4, active compounds read low 0.964 | S. cerevisiae deletion strains, locus YKL068W, active compounds read low 0.992 | S. cerevisiae deletion strains, locus YKL085W, strain MDH1 (second series), active compounds read low 0.966 | S. cerevisiae deletion strains, locus YKL085W, strain MDH1, active compounds read low 0.966 | S. cerevisiae deletion strains, locus YKL160W, strain elf1, active compounds read low 0.963 | S. cerevisiae deletion strains, locus YKL190W, strain CNB1, active compounds read low 0.99 | S. cerevisiae deletion strains, locus YKR001C, strain vps1, active compounds read low 0.984 | S. cerevisiae deletion strains, locus YKR026C, strain gcn3, active compounds read low 0.997 | S. cerevisiae deletion strains, locus YKR091W, strain srl3, active compounds read low 0.971 | S. cerevisiae deletion strains, locus YLL001W, strain dnm1, active compounds read low 1.02 | S. cerevisiae deletion strains, locus YLL026W, active compounds read low 0.964 | S. cerevisiae deletion strains, locus YLL041C, strain sdh2, active compounds read low 0.969 | S. cerevisiae deletion strains, locus YLR027C, strain aat2, active compounds read low 0.98 | S. cerevisiae deletion strains, locus YLR039C, strain RIC1, active compounds read low 0.939 | S. cerevisiae deletion strains, locus YLR058C, strain SHM2, active compounds read low 0.982 | S. cerevisiae deletion strains, locus YLR102C, strain apc9, active compounds read low 0.974 | S. cerevisiae deletion strains, locus YLR113W, strain HOG1, active compounds read low 0.955 | S. cerevisiae deletion strains, locus YLR221C, strain rsa3, active compounds read low 1.03 | S. cerevisiae deletion strains, locus YLR258W, strain gsy2, active compounds read low 0.965 | S. cerevisiae deletion strains, locus YLR262C, strain YPT6 (second series), active compounds read low 0.968 | S. cerevisiae deletion strains, locus YLR262C, strain YPT6, active compounds read low 0.894 | S. cerevisiae deletion strains, locus YLR268W, strain sec22, active compounds read low 1.07 | S. cerevisiae deletion strains, locus YLR320W, strain mms22, active compounds read low 1.01 | S. cerevisiae deletion strains, locus YLR330W, strain CHS5, active compounds read low 0.989 | S. cerevisiae deletion strains, locus YLR342W, strain FKS1 (second series), active compounds read low 0.987 | S. cerevisiae deletion strains, locus YLR342W, strain FKS1, active compounds read low 0.991 | S. cerevisiae deletion strains, locus YLR357W, strain rsc2, active compounds read low 0.987 | S. cerevisiae deletion strains, locus YLR370C, strain arc18, active compounds read low 0.978 | S. cerevisiae deletion strains, locus YLR371W, strain rom2, active compounds read low 0.968 | S. cerevisiae deletion strains, locus YLR384C, strain iki3, active compounds read low 0.993 | S. cerevisiae deletion strains, locus YLR418C, strain cdc73, active compounds read low 0.99 | S. cerevisiae deletion strains, locus YML016C, strain PPZ1, active compounds read low 0.991 | S. cerevisiae deletion strains, locus YML032C, strain rad52, active compounds read low 1.01 | S. cerevisiae deletion strains, locus YML120C, strain ndi1, active compounds read low 0.989 | S. cerevisiae deletion strains, locus YML124C, strain tub3, active compounds read low 0.983 | S. cerevisiae deletion strains, locus YMR058W, strain fet3, active compounds read low 0.982 | S. cerevisiae deletion strains, locus YMR078C, strain ctf18, active compounds read low 0.985 | S. cerevisiae deletion strains, locus YMR125W, strain sto1, active compounds read low 0.974 | S. cerevisiae deletion strains, locus YMR129W, active compounds read low 0.965 | S. cerevisiae deletion strains, locus YMR205C, strain PFK2, active compounds read low 0.998 | S. cerevisiae deletion strains, locus YMR223W, strain ubp8, active compounds read low 0.98 | S. cerevisiae deletion strains, locus YMR231W, strain pep5, active compounds read low 0.992 | S. cerevisiae deletion strains, locus YMR263W, strain SAP30, active compounds read low 0.992 | S. cerevisiae deletion strains, locus YMR307W, strain GAS1, active compounds read low 1 | S. cerevisiae deletion strains, locus YNL067W, strain RPL9B, active compounds read low 1.01 | S. cerevisiae deletion strains, locus YNL071W, strain lat1, active compounds read low 0.988 | S. cerevisiae deletion strains, locus YNL128W, strain TEP1, active compounds read low 0.965 | S. cerevisiae deletion strains, locus YNL153C, strain GIM3, active compounds read low 1.01 | S. cerevisiae deletion strains, locus YNL183C, strain NPR1, active compounds read low 0.933 | S. cerevisiae deletion strains, locus YNL209W, strain ssb2, active compounds read low 0.992 | S. cerevisiae deletion strains, locus YNL233W, strain BNI4, active compounds read low 1.01 | S. cerevisiae deletion strains, locus YNL248C, strain rpa49, active compounds read low 0.919 | S. cerevisiae deletion strains, locus YNL250W, strain rad50, active compounds read low 0.972 | S. cerevisiae deletion strains, locus YNL271C, strain bni1, active compounds read low 0.987 | S. cerevisiae deletion strains, locus YNL298W, strain CLA4, active compounds read low 0.959 | S. cerevisiae deletion strains, locus YNL307C, strain MCK1, active compounds read low 0.996 | S. cerevisiae deletion strains, locus YNL322C, strain KRE1 (second series), active compounds read low 0.939 | S. cerevisiae deletion strains, locus YNL322C, strain KRE1, active compounds read low 0.994 | S. cerevisiae deletion strains, locus YNR049C, strain mso1, active compounds read low 0.959 | S. cerevisiae deletion strains, locus YNR052C, strain pop2, active compounds read low 0.984 | S. cerevisiae deletion strains, locus YOL006C, strain TOP1, active compounds read low 0.997 | S. cerevisiae deletion strains, locus YOL012C, strain htz1 1.15 | S. cerevisiae deletion strains, locus YOL147C, strain pex11, active compounds read low 0.999 | S. cerevisiae deletion strains, locus YOR001W, strain rrp6, active compounds read low 1.03 | S. cerevisiae deletion strains, locus YOR061W, strain CKA2, active compounds read low 0.972 | S. cerevisiae deletion strains, locus YOR069W, strain VPS5, active compounds read low 0.993 | S. cerevisiae deletion strains, locus YOR070C, strain gyp1, active compounds read low 0.986 | S. cerevisiae deletion strains, locus YOR080W, strain dia2, active compounds read low 0.973 | S. cerevisiae deletion strains, locus YOR083W, strain WHI5, active compounds read low 0.92 | S. cerevisiae deletion strains, locus YOR106W, strain vam3, active compounds read low 0.919 | S. cerevisiae deletion strains, locus YOR136W, strain idh2, active compounds read low 0.978 | S. cerevisiae deletion strains, locus YOR144C, strain elg1, active compounds read low 0.991 | S. cerevisiae deletion strains, locus YOR184W, strain ser1, active compounds read low 0.978 | S. cerevisiae deletion strains, locus YOR231W, strain MKK1, active compounds read low 0.966 | S. cerevisiae deletion strains, locus YOR265W, strain rbl2, active compounds read low 0.988 | S. cerevisiae deletion strains, locus YOR270C, strain vph1, active compounds read low 0.94 | S. cerevisiae deletion strains, locus YOR290C, strain snf2, active compounds read low 0.955 | S. cerevisiae deletion strains, locus YOR316C, strain cot1, active compounds read low 0.984 | S. cerevisiae deletion strains, locus YPL051W, strain arl3, active compounds read low 0.97 | S. cerevisiae deletion strains, locus YPL055C, strain LGE1, active compounds read low 0.998 | S. cerevisiae deletion strains, locus YPL078C, strain atp4, active compounds read low 0.955 | S. cerevisiae deletion strains, locus YPL106C, strain sse1, active compounds read low 0.955 | S. cerevisiae deletion strains, locus YPL240C, strain hsp82, active compounds read low 0.987 | S. cerevisiae deletion strains, locus YPL241C, strain CIN2, active compounds read low 0.989 | S. cerevisiae deletion strains, locus YPL256C, strain CLN2, active compounds read low 0.973 | S. cerevisiae deletion strains, locus YPR119W, strain clb2, active compounds read low 0.978 | S. cerevisiae deletion strains, locus YPR141C, strain kar3, active compounds read low 0.975 | S. cerevisiae deletion strains, locus YPR163C, strain tif3, active compounds read low 0.993 | S. cerevisiae deletion strains, locus YPR167C, strain met16, active compounds read low 0.986 | S. cerevisiae deletion strains, strain wtn01, active compounds read low 0.997 | S. cerevisiae strains, strain wild type, active compounds read low 0.984
